In PubChem BioAssay (NCATS):
Results filed as inconclusive are left out. Where a call stands in place of a potency, no number is given. Calls of active or inactive are those of the source. The call rests on the fitted dose curve; in most records, active means well fitted cell-killing curve with a large enough effect; inconclusive means small, poorly fitted or top-dose-only effect; inactive means no such curve, though single readings can be large or run the other way.

assay: qHTS of pediatric cancer cell lines to identify multiple opportunities for drug repurposing: Primary screen for Rh30 cells (AID 1347107); conditions: Rh30 rhabdomyosarcoma viability, CellTiter-Glo luminescence, 48 h; series mostly up to 46 µM; further: nearly all actives have a fitted effect of over 75% in size
Summary of the method: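 Cells (500-1,000/well) rested 5 h, then received compounds for 48 h; metabolically active cells were measured by CellTiter-Glo luminescence. Final concentrations spanned up to 46 µM (MIPE, 11-point) or 0.59 nM-46 µM (NPC, 8-point) in primary screens, 11-point in follow-ups.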
Potency means the concentration at half of the fitted maximal effect.

Row | SMILES | Potency
1 | Cc1cc(C(=O)NOCCO)c(Nc2ccc(I)cc2F)n(C)c1=O | inactive
2 | OCC(O)C(O)C(O)CO (stereo not drawn) | inactive
3 | Nc1nc(=O)n([C@H]2C[C@H](O)[C@@H](CO)O2)cc1F | inactive
4 | Cc1cnc(Nc2ccc(CN3CCOCC3)cc2)nc1Nc1cccc(S(=O)(=O)NC(C)(C)C)c1 | 6.62 µM (active)
5 | OC[C@@H](O)[C@@H](O)[C@H](O)[C@@H](O)CO | inactive
6 | CC(C)c1cc(C(C)C)c(CC(=O)NS(=O)(=O)Oc2c(C(C)C)cccc2C(C)C)c(C(C)C)c1 | inactive
7 | C[C@H](NC(=O)C(C#N)=Cc1cccc(Br)n1)c1ccccc1 | 23.5 µM (active)
8 | COC(=O)[C@@H]1[C@H]2C[C@@H]3c4[nH]c5ccccc5c4CCN3C[C@@H]2CC[C@@H]1O | inactive
9 | CC(C)C[C@H](NC(=O)[C@@H](NC(=O)c1cccc(-c2ccccc2)n1)[C@@H](C)O)B(O)O | 0.372 µM (active)
10 | CCN(C(=O)c1c(O)c2c(Cl)cccc2n(C)c1=O)c1ccccc1 | inactive
11 | CC(C)(O)CC[C@@H](O)[C@](C)(O)[C@H]1CC[C@@]2(O)C3=CC(=O)[C@@H]4C[C@@H](O)[C@@H](O)C[C@]4(C)[C@@H]3CC[C@]12C | inactive
12 | c1coc(CNc2ncnc3nc[nH]c23)c1 | inactive
13 | CCCCOc1ccc(C(=O)Nc2ccc(F)cc2F)cc1 | inactive
14 | CC[C@H]1OC(=O)[C@H](C)[C@@H](O[C@H]2C[C@@](C)(OC)[C@@H](O)[C@H](C)O2)[C@H](C)[C@@H](O[C@@H]2O[C@@H](C)C[C@H](N(C)C)[C@@H]2O)[C@](C)(O)C[C@@H](C)C(=O)[C@H](C)[C@@H](O)[C@]1(C)O | inactive
15 | CCNC(=O)c1cc2c(-c3cc(OCCN4CCCC4)c(Cl)cc3Cl)nc(N)nc2s1 | inactive
16 | CC(C)(O)[C@H]1CC[C@@](C)([C@H]2[C@@H](O)C[C@@]3(C)[C@@H]4C[C@H](O[C@@H]5O[C@H](CO)[C@@H](O)[C@H](O)[C@@H]5O)[C@H]5C(C)(C)[C@@H](O[C@@H]6OC[C@@H](O)[C@H](O)[C@@H]6O)CC[C@@]56C[C@@]46CC[C@]23C)O1 | inactive
17 | O=C(Nc1ccc(Oc2ccnc3[nH]ccc23)c(F)c1)c1cccn(-c2ccc(F)cc2)c1=O | inactive
18 | CC(C(C)N1CC(=O)NC(=O)C1)N1CC(=O)NC(=O)C1 (stereo not drawn) | inactive
19 | CC(=CC(=O)Nc1ccccc1C(=O)O)c1ccc2ccccc2c1 | inactive
20 | Cc1cnc(NC(=O)Nc2cc(Br)c(C)cc2OC[C@@H]2CNCCO2)cn1 | inactive
21 | Cn1cnc2c(F)c(Nc3ccc(Br)cc3F)c(C(=O)NOCCO)cc21 | inactive
22 | O=S(=O)(O)CCSSCCS(=O)(=O)O | inactive
23 | CON=C(C(=O)N[C@@H]1C(=O)N2C(C(=O)O)=C(CSC(=O)c3ccco3)CS[C@H]12)c1csc(N)n1 | inactive
24 | C[C@@]12C[C@@]3(O)O[C@@H](O1)[C@]1(COC(=O)c4ccccc4)[C@@H]3C[C@@]12O[C@@H]1O[C@H](CO)[C@@H](O)[C@H](O)[C@@H]1O | inactive
25 | CC(=O)C1=C(O)C=C2Oc3c(C(C)=O)c(O)c(C)c(O)c3C2(C)C1=O (stereo not drawn) | inactive
26 | C[C@]12C=CC(=O)N[C@@H]1CC[C@H]1[C@H]3CC[C@@H](C(=O)Nc4cc(C(F)(F)F)ccc4C(F)(F)F)[C@@]3(C)CC[C@@H]12 | inactive

assay: qHTS of pediatric cancer cell lines to identify multiple opportunities for drug repurposing: Primary screen for Rh41 cells (AID 1347108); conditions: Rh41 rhabdomyosarcoma viability, CellTiter-Glo luminescence, 48 h; series mostly up to 46 µM; further: nearly all actives have a fitted effect of over 70% in size
Summary of the method: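 Following a 5-hour attachment period, cells at 500-1,000/well received compounds and were cultured for 48 hours. CellTiter-Glo was added and luminescence read to estimate viable, metabolically active cells.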

Row | SMILES | Potency
27 | Cc1cc(C(=O)NOCCO)c(Nc2ccc(I)cc2F)n(C)c1=O | inactive
28 | OCC(O)C(O)C(O)CO (stereo not drawn) | inactive
29 | C[C@H]1[C@@H](OC(=O)CCC(=O)O)O[C@@H]2O[C@@]3(C)CC[C@@H]4[C@H](C)CC[C@@H]1[C@@]24OO3 | 2.35 µM (active)
30 | Cc1cnc(Nc2ccc(CN3CCOCC3)cc2)nc1Nc1cccc(S(=O)(=O)NC(C)(C)C)c1 | 3.32 µM (active)
31 | OC[C@@H](O)[C@@H](O)[C@H](O)[C@@H](O)CO | inactive
32 | C[C@H](NC(=O)C(C#N)=Cc1cccc(Br)n1)c1ccccc1 | 23.5 µM (active)
33 | COC(=O)[C@@H]1[C@H]2C[C@@H]3c4[nH]c5ccccc5c4CCN3C[C@@H]2CC[C@@H]1O | inactive
34 | C=C(C)[C@@H]1CC[C@]2(C(=O)O)CC[C@]3(C)[C@H](CC[C@@H]4[C@@]5(C)CC[C@H](O)C(C)(C)[C@@H]5CC[C@]43C)[C@@H]12 | inactive
35 | CC(C)C[C@H](NC(=O)[C@@H](NC(=O)c1cccc(-c2ccccc2)n1)[C@@H](C)O)B(O)O | 0.0935 µM (active)
36 | CCN(C(=O)c1c(O)c2c(Cl)cccc2n(C)c1=O)c1ccccc1 | inactive
37 | CC(C)(O)CC[C@@H](O)[C@](C)(O)[C@H]1CC[C@@]2(O)C3=CC(=O)[C@@H]4C[C@@H](O)[C@@H](O)C[C@]4(C)[C@@H]3CC[C@]12C | inactive
38 | c1coc(CNc2ncnc3nc[nH]c23)c1 | inactive
39 | CCOc1cc2c(c(F)c1OCC)C(=N)N(CC(=O)c1cc(N3CCOCC3)c(OC)c(C(C)(C)C)c1)C2 | 23.5 µM (active)
40 | CC[C@H]1OC(=O)[C@H](C)[C@@H](O[C@H]2C[C@@](C)(OC)[C@@H](O)[C@H](C)O2)[C@H](C)[C@@H](O[C@@H]2O[C@@H](C)C[C@H](N(C)C)[C@@H]2O)[C@](C)(O)C[C@@H](C)C(=O)[C@H](C)[C@@H](O)[C@]1(C)O | inactive
41 | Cc1ccc2nc(NCCN)c3ncc(C)n3c2c1 | 18.7 µM (active)
42 | O=C(Nc1ccc(Oc2ccnc3[nH]ccc23)c(F)c1)c1cccn(-c2ccc(F)cc2)c1=O | inactive
43 | CC(C(C)N1CC(=O)NC(=O)C1)N1CC(=O)NC(=O)C1 (stereo not drawn) | inactive
44 | Cc1cnc(NC(=O)Nc2cc(Br)c(C)cc2OC[C@@H]2CNCCO2)cn1 | inactive
45 | O=S(=O)(O)CCSSCCS(=O)(=O)O | inactive
46 | CON=C(C(=O)N[C@@H]1C(=O)N2C(C(=O)O)=C(CSC(=O)c3ccco3)CS[C@H]12)c1csc(N)n1 | inactive
47 | C[C@@]12C[C@@]3(O)O[C@@H](O1)[C@]1(COC(=O)c4ccccc4)[C@@H]3C[C@@]12O[C@@H]1O[C@H](CO)[C@@H](O)[C@H](O)[C@@H]1O | inactive
48 | CC(=O)C1=C(O)C=C2Oc3c(C(C)=O)c(O)c(C)c(O)c3C2(C)C1=O (stereo not drawn) | inactive
